Source: PubChem BioAssay AID686978 (National Center for Advancing Translational Sciences (NCATS), 2013)
In all, about 420,000 compounds went through this assay and about 64,000 (15%) were called active. About 27% were inconclusive and are not listed. These entries were drawn from the full list. Values without a mark were called inactive. The call rests on the fitted dose curve; in most records, active means well fitted inhibition curve with a large enough effect; inconclusive means small, poorly fitted or top-dose-only effect; inactive means flat fitted curve, though single readings scatter.

test: qHTS for Inhibitors of human tyrosyl-DNA phosphodiesterase 1 (TDP1): qHTS in cells in absence of CPT; conditions: DT40 Tdp1-/- hTDP1 cells, no CPT, ATP luminescence, 48 h; activity change, negative = growth inhibition: at 46.2 µM (top of the series); further: nearly all actives have a fitted effect of over 55% in size
In short: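 Growth kinetics read by CellTiter-Glo luminescence after ≥48 hr at 37 °C. Cells: DT40 Tdp1-/- stably carrying human TDP1, 400 per well, compound exposure in the absence of CPT (DMSO vehicle).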
On the % scale 0 is the no-effect control and ±100 the full control effect; potency means the concentration at half of the fitted maximal effect.

SMILES	activity change, negative = growth inhibition [%]	Potency
O=C(/C=C/c1cccs1)NCc1cccnc1	–	inactive
N[C@@H](Cc1ccccc1)C(=O)N1CCC(C(=O)NCC(=O)Nc2ccc(F)cc2)CC1	-4.57	–
Fc1cccc(Cc2noc(CN3CCN(c4cnccn4)CC3)n2)c1	-6.03	–
Cc1noc(C)c1S(=O)(=O)N(C)C[C@H]1Oc2ccc(NC(=O)C3CC3)cc2C(=O)N([C@H](C)CO)C[C@@H]1C	-17.6	–
COc1ccc2c(CC(=O)OCC(=O)Nc3ccccc3[N+](=O)[O-])coc2c1	-18	–
COC(=O)Cc1nc2ccccc2[nH]1	–	inactive
O=C(O)c1ccc(COc2c(F)c(F)cc(F)c2F)o1	18.8	–
Cc1ccc(NCc2n[nH]c(=S)n2-c2ccccc2)cc1Cl	-9.32	–
O=C(O)c1ccccc1C(=O)Nc1ccccc1[N+](=O)[O-]	-0.699	–
CSCCC(NC(=O)COc1ccccc1)C(=O)Nc1ccc(C)cc1 (stereo not given)	-28.3	–
Oc1c(C(c2ccco2)N2CCC3(CC2)OCCO3)sc2ncnn12 (stereo not given)	-4.83	–
Cc1ccc(C)c(N2CCN(S(=O)(=O)c3ccc4c(c3)C(C(C)C)C(=O)N4)CC2)c1 (stereo not given)	–	18.4 µM (active)
CN1C(=O)CN2CCc3ccccc3C2c2cc(Cl)ccc21 (stereo not given)	–	inactive
Cc1cc(-c2ccc(S(=O)(=O)N3CCN(c4cccc(C(F)(F)F)c4)CC3)s2)on1	-7.52	–
Cc1cn(C2CC(O)C(CO)O2)c(=O)n(CCCc2ccccc2)c1=O (stereo not given)	-14.7	–
CC(C)Oc1c(Br)cc(Br)cc1/C=N/NC(N)=S	–	5.8 µM (active)
CCOC(=O)c1c(NC(=O)c2ccc(Br)o2)sc2c1CCCC2	-27.4	–
COc1ccc(-c2[nH]ncc2CN(C)Cc2cc(C)[nH]n2)c(F)c1	-26.4	–
COc1ccc(NC(=O)N2CCCC2C(=O)NCc2ccccc2Cl)cc1 (stereo not given)	-17.8	–
COCCN(CCOC)S(=O)(=O)c1ccc(C(=O)Nc2nc3c(s2)CCc2ccccc2-3)cc1	–	13 µM (active)
CCCCCc1c(-c2ccc(OC)c(OC)c2)ncn1CCc1ccccc1OC	–	2.59 µM (active)
O=C(C(Cl)Cl)N1CCN(c2ccccn2)CC1	-8.55	–
COC(=O)c1ccc2c(=O)n(CC3CCCO3)c(=S)[nH]c2c1 (stereo not given)	-7.54	–
CCOc1cccc(CC(=O)N2CCc3c([nH]c4ccccc34)C2c2ccc(F)cc2)c1OCC (stereo not given)	–	25.9 µM (active)

SMILES	activity change, negative = growth inhibition [%]	Potency
Cc1cc(C(F)F)nn1CC(=O)NC1CCCCCC1	2.11	–
Cc1ccc2nc(S(=O)(=O)O)[nH]c2c1	4.87	–
CC(C)(C)c1ccc(C(CC(=O)O)NS(=O)(=O)Cc2ccccc2)cc1 (stereo not given)	12.1	–
CCn1c(SC(C)C(=O)Nc2ccc(N3CCOCC3)cc2)nnc1-c1ccco1 (stereo not given)	-4.59	–
COc1ccc(CCNC(=O)c2ccco2)cc1	-29.5	–
CC(C)NS(=O)(=O)c1ccc(NC(=O)c2cccnc2)cc1	-17.9	–
COc1ccc(-n2nnnc2CNC(=O)c2ccc3ccccc3c2)cc1	-26.4	–
Cc1ccc(S(=O)(=O)N2CCC(C(=O)N[C@@H](C)C(=O)NCc3ccco3)CC2)cc1	-26.1	–
CCC1(CC)NC(=O)N(Cc2nc3ccccc3s2)C1=O	0.207	–
COc1ccc(C2=NN(C(=O)CCC(=O)O)C(c3cccs3)C2)cc1OC (stereo not given)	-3.18	–
C=C1C(=O)OC2C1CCC(C)=CCCC1(C)OC21 (stereo not given)	–	3.26 µM (active)
COCCN(C(=S)Nc1ccccc1OC)C1CCN(C(C)C)CC1	13.4	–
CCOc1ccc(CC(=O)NCCc2csc3nc(-c4ccccc4F)nn23)cc1	-21.6	–
CCOC(=O)c1cc(-c2sc(NC(=O)c3ccccc3)nc2C)n(-c2ccc(Br)cc2)n1	–	25.9 µM (active)
CCN(c1ccc2c(c1)OCO2)S(=O)(=O)c1cc(Br)cc2c1N(C(=O)C1CC1)CC2	–	25.9 µM (active)
COc1ccc(Cn2c(=O)cc(C)[nH]c2=S)cc1	12	–
Cc1cccc(Nc2ccccc2C(=O)NCc2ccco2)c1C	–	20.6 µM (active)
O=C(Cn1cc2c(n1)CCCCC2)NCCN1CCOCC1	4.76	–
Cc1cccc(CSc2nnc(Cn3c(=O)sc4ccccc43)n2C)c1	-24.2	–
CCCCCN(C(=O)NC(=O)Nc1ccccc1OC)S(C)(=O)=O	-17.8	–
C/C=C(/C)C(=O)Nc1cccc(C2=NOC3(C2)C[C@@H](C(N)=O)N(C(=O)C2(C)CC2)C3)c1 (stereo not given in full)	–	inactive
CCN1CCN(C(C(=O)NC2CCCC2)c2cc3c(cc2[N+](=O)[O-])OCO3)CC1 (stereo not given)	6.31	–
Cn1c(N)c(C(=O)COC(=O)c2ccccc2NCc2ccco2)c(=O)n(C)c1=O	-17.3	–
O=C(N/N=C/c1cccc(O)c1)c1cc2c(ccc3ccccc32)o1	-11.2	–

SMILES	activity change, negative = growth inhibition [%]	Potency
CC(C)(C)c1ccc(NC(=O)COC(=O)CCc2nc3ccccc3c(=O)[nH]2)cc1	-21.3	–
COc1ccc(NC(=O)Cn2c(-c3ccc(OC)cc3)cn(-c3ccc(C)cc3)c2=O)cc1	-22.8	–
CCc1cccc(CC)c1NC(=S)NCc1ccc2[nH]c(C)cc2c1	–	18.4 µM (active)
CC(=O)c1ccc(NC(=S)NC(=O)CC(C)C)cc1	10.3	–
CCCCS(=O)c1snnc1C (stereo not given)	3.05	–
COc1ccc(CN2CC(C(=O)NC3CCCCC3)CC2=O)cc1 (stereo not given)	14.2	–
Cc1nc2ccccn2c(=O)c1NC(=O)c1c(F)cccc1F	-16.3	–
CCN(CC(=O)Nc1cc(Cl)ccc1C)C(=O)Cn1c(=O)cnc2ccccc21	4.61	–
COc1cccc(CN(C)CC2CCCN(CCc3ccc(Cl)cc3)C2)c1OC (stereo not given)	–	20.6 µM (active)
C=CCc1ccccc1OCC(=O)N/N=C/c1ccccc1OCC	-40.8	–
O=C(O)CCC(=O)N(Cc1cccs1)Cc1cccs1	-8.37	–
CCn1cc(C(=O)N[C@@H](C)C(=O)NCCO)c(=O)c2cc3c(cc21)OCO3	34.9	–
COC(=O)c1sc(NC(=O)c2csc3c2CCCC3)nc1C	–	23.1 µM (active)
COc1ccc(-c2ccc3c(c2)C2CC3CCN2CCC#N)cc1 (stereo not given)	–	23.1 µM (active)
CCCS(=O)(=O)NC(=O)C1(C)CCCN(C(=O)c2cccs2)C1 (stereo not given)	1.68	–
CCN1CCN(c2ncnc3c2cnn3-c2ccc(C)c(C)c2)CC1	–	18.4 µM (active)
CCc1ccc([C@@H]2CC(=O)[C@@H]3CN(S(=O)(=O)c4ccc(C)cc4)[C@H](c4ccc(Cl)cc4)C[C@@H]3N2S(=O)(=O)c2ccc(C)cc2)cc1	8.29	–
Cc1cc(=O)oc(C)c1C(=O)Nc1cnc2ccccc2c1	-21.1	–
COc1ccc(OC)c(NC(=O)Cn2c(=O)n(Cc3ccccc3)c(=O)c3ccccc32)c1	-29.5	–
O=C(CN1CCCCCC1)Nc1c(Cl)cc(Cl)cc1Cl	-6.89	–
CCCCCc1c(Cc2ccccc2)ncn1CCc1ccccc1OC	–	2.59 µM (active)
CN(CC(=O)Nc1ccccc1F)CC(=O)Nc1ccccc1Br	-24.5	–
